In assay [1] the target is Luciferin 4-monooxygenase (Photinus pyralis) (UniProt P08659). Briefly: qHTS assay to identify small molecule inhibitors of firefly luciferase (AID 1224835). Note: nearly all actives have a fitted effect of over 25% in size. Note: potency is the fitted concentration of half-maximal effect. The method, boiled down:
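Biochemical qHTS: compounds run as interplate titrations against purified firefly enzyme, with D-luciferin and ATP each at its KM concentration. Light output recorded by CCD imaging.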

Assay [2] in a line: qHTS assay to identify small molecule agonists of the constitutive androstane receptor (CAR) signaling pathway - cell viability counter screen (AID 1224836). For viability change, negative = cytotoxic: series mostly up to about 92 µM; % is set by controls: 0 for no effect and ±100 for the full control effect. Note: nearly all actives have a fitted effect of over 45% in size. Note: potency is the fitted concentration of half-maximal effect. The method, boiled down: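 Cells were seeded and incubated 4 hrs. Compounds were added across 15 concentrations together with PK11195 at 0.75 uM final. Plates were incubated 23 hrs at 37 C. CellTiter-Fluor was added and fluorescence measured.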
(Quantitative high-throughput screening tests each substance at several concentrations.)

Assay [3] in a line: qHTS assay to identify small molecule antagonists of the constitutive androstane receptor (CAR) signaling pathway - cell viability counter screen (AID 1224837). Note: series mostly up to about 92 µM; % is set by controls: 0 for no effect and ±100 for the full control effect; nearly all actives have a fitted effect of over 45% in size. The method, boiled down:
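Multiplexed cytotoxicity read-out for the CAR antagonist screen: double-stable HepG2-CYP2B6-hCAR cells co-treated with 50 nM CITCO (final) and compound over 15 concentrations, incubated 23 hr, then assessed by CellTiter-Fluor fluorescence.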

The target in assay [4] is Nuclear receptor subfamily 1 group I member 3 (Homo sapiens) (UniProt Q14994). Nature of the assay: qHTS assay to identify small molecule antagonists of the constitutive androstane receptor (CAR) signaling pathway (AID 1224838). For activity, negative = inhibition: % is set by controls: 0 for no effect and ±100 for the full control effect. Note: nearly all actives have a fitted effect of over 40% in size. Note: potency is the fitted concentration of half-maximal effect. Summed up: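 Compounds were titrated across 15 concentrations onto HepG2 cells double-stably expressing hCAR and a CYP2B6-2.2kb reporter, together with 50 nM CITCO (final). After 24 h at 37 C, luciferase activity was measured by luminescence.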
Chain of Nuclear receptor subfamily 1 group I member 3 (Homo sapiens) (Q14994 whole entry, looked up): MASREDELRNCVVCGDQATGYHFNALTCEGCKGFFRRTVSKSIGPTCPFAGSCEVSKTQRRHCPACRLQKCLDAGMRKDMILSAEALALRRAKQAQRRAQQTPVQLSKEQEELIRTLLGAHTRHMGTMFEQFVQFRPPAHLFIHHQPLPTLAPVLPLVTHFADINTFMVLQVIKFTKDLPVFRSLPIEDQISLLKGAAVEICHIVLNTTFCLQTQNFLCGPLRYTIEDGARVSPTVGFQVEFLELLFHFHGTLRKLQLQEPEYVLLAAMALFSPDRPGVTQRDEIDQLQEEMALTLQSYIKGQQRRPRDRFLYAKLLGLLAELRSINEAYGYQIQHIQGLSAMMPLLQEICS

The target is the same in assay [5]. Nature of the assay: qHTS assay to identify small molecule agonists of the constitutive androstane receptor (CAR) signaling pathway (AID 1224839). For activation: series mostly up to about 92 µM; % is set by controls: 0 for no effect and ±100 for the full control effect. Note: nearly all actives have a fitted effect of over 15% in size. Note: potency is the fitted concentration of half-maximal effect. The method, boiled down: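 Cells were plated and incubated 4 hrs, then dosed with compounds at 15 concentrations. PK11195 was added to 0.75 uM final. After 24 hrs at 37 C, luciferase luminescence was measured.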
A short description of assay [6]: qHTS assay to identify small molecule antagonists of the estrogen related receptor signaling pathway with the pleiotropic PPARgamma coactivator (PGC) from Tox21 10K library - cell viability counter screen (AID 1224840; active = well fitted cell-killing curve with a large enough effect in the repeat runs, not every such curve was filed as active; note: % is set by controls: 0 for no effect and ±100 for the full control effect; nearly all actives have a fitted effect of over 40% in size). Summed up: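 Step one, plate 2,000 PGC/ERR cells per well; step two, incubate 6 h at 37 C/5% CO2; step three, pin-transfer compounds; step four, incubate 17.5 h; step five, add CellTiter-Fluor and read fluorescence after 30 min.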

Assay [7] is described as follows: qHTS assay to identify small molecule antagonists of the estrogen related receptor signaling pathway with the pleiotropic PPARgamma coactivator (PGC) from Tox21 10K library (AID 1224841; call rule not given here; note: series mostly up to about 92 µM; % is set by controls: 0 for no effect and ±100 for the full control effect; actives are mostly falling curves and most rising ones were filed inactive; nearly all actives have a fitted effect of over 50% in size). The method, boiled down: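 Antagonism in this quantitative HTS is taken from loss of luciferase signal in PGC/ERR cells. Cells (2,000/well) are treated with compounds in DMSO after a 6 h settling period and read by One-Glo luminescence after 18 h.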

A short description of assay [8]: qHTS assay to identify small molecule agonists of the estrogen related receptor signaling pathway with the pleiotropic PPARgamma coactivator (PGC) from Tox21 10K library (AID 1224842). Note: % is set by controls: 0 for no effect and ±100 for the full control effect; nearly all actives have a fitted effect of over 15% in size. The method, boiled down: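 PGC/ERR reporter cell line, 2,000 cells per well, incubated 6 h at 37 C before 23 nL compound in DMSO was added. After 18 h at 37 C, One-Glo luminescence read following 30 min at room temperature.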

A short description of assay [9]: qHTS assay to identify small molecule antagonists of the estrogen related receptor (ERR) signaling pathway from Tox21 library - cell viability counter screen (AID 1224834). Note: potency is the fitted concentration of half-maximal effect; nearly all actives have a fitted effect of over 30% in size. The method, boiled down: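 Cytotoxicity of test substances is gauged in the same ERR cells used for the antagonist screen, after 17.5 h of compound treatment at 37 C, by CellTiter-Fluor fluorescence measured after 30 min.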

Several values for one entry are separate records, joined by “and”; a condition that tells them apart may be missing. Equal values may be shown once. Results filed as inconclusive are left out. Unmarked numbers belong to inactive results. Activity calls are given as the source filed them. Unless noted, calls come from the whole dose curve; as a rule, active = well fitted curve in the direction sought with a large enough effect in the repeat runs; inconclusive = weak or mixed curves; inactive = no such curve, though single readings can be large; an effect the other way counts as inactive or inconclusive.

Chain of Luciferin 4-monooxygenase (Photinus pyralis) (P08659 whole entry, looked up): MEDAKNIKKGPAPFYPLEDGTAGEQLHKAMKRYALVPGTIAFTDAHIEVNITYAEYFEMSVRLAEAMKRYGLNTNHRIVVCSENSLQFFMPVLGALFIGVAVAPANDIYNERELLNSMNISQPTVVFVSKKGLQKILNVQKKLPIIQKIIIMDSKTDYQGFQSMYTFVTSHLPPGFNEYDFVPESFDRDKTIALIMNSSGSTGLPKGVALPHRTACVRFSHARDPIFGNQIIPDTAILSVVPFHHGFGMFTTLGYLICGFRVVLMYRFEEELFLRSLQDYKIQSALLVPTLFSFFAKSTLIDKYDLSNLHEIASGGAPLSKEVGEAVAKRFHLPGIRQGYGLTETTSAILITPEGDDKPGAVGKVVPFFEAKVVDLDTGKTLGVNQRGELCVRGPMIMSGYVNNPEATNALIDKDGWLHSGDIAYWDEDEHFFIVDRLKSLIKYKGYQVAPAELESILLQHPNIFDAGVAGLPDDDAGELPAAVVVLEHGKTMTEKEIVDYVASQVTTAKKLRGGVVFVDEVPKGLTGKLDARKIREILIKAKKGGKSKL

As to `CN1C(=O)CC(C)(c2ccccc2)C1=O` (stereo unspecified), the Potency entry in [1], in assay [2], in [3], in assay [4], in [5] and in [6] was “inactive” in each case. Moreover, the Potency entry in assay [7] and in [8] was “inactive” throughout.

On to `C/C=C/C=C/CCCCCCCO`, for which the Potency entry in [1], in assay [2] and in assay [3] was “inactive” each time.

`CCc1c2c(nc3ccc(OC(=O)N4CCC(N5CCCCC5)CC4)cc13)-c1cc3c(c(=O)n1C2)COC(=O)[C@]3(O)CC`: the Potency entry in assay [1], in [2], in assay [3], in assay [5] and in assay [6] was “inactive” throughout. Also, the Potency in assay [4] was 2.98 µM (active).

With `Cc1occc1C(=O)Nc1ccc(C(=O)N2CCC(F)(F)/C(=C\C(=O)N3CCC(N4CCCCC4)CC3)c3ccccc32)cc1`, the Potency result in assay [1], in [2], in assay [3], in assay [4], in assay [5] and in [8] was “inactive” throughout.

On to `O=C(O)c1ccc(CO)o1`, for which the Potency entry in [1], in [2], in assay [3], in assay [4], in assay [5] and in [6] was “inactive” in each case.

With `CC(=O)Oc1ccc2c(c1)CC[C@@H]1[C@@H]2CC[C@]2(C)[C@@H](O)CC[C@@H]12`, the Potency in assay [1] was 24.5 µM (active); in assay [5] it was 9.44 µM (active). Further, the Potency entry in assay [2], in [3], in assay [4], in assay [6], in assay [7] and in assay [8] was “inactive” throughout.

For the molecule `CN(C)CCOC1=Cc2ccccc2Sc2ccc(Cl)cc21`, the Potency entry in assay [1], in [2], in [3], in assay [4], in [5] and in [6] was “inactive” in each case. Besides, the Potency result in [7] and in assay [8] was “inactive” in each case.

Turning to `NCC1CCCC(CN)C1` (stereo unspecified), the Potency result in [1], in assay [2], in [3], in assay [4], in assay [5] and in [6] was “inactive” in each case. Besides, the Potency entry in [7] and in assay [8] was “inactive” each time.

As for `OC(CCCN1CCCCC1)(c1ccccc1)c1ccccc1`, the Potency entry in assay [1], in assay [2], in assay [3], in assay [5], in assay [6] and in assay [7] was “inactive” in each case. Besides, in assay [8], the Potency entry is “inactive”.

With `O=C(O)C(Cc1cc(I)c(O)c(I)c1)c1ccccc1` (stereo unspecified), the Potency result in assay [1], in [2], in assay [3], in [4], in assay [5] and in assay [6] was “inactive” throughout.

In the case of `CC1C2CC(CC2C2CCCC(O)C2)C1(C)C` (stereo unspecified), the Potency entry in assay [1], in assay [2] and in [3] was “inactive” each time.

For `CC(C)CCCCCCOC(=O)CCCCC(=O)OCCCCCCC(C)C`, the Potency entry in assay [1], in [2] and in assay [3] was “inactive” each time.

For `O=C(c1ccc(O)cc1)c1ccc(Cl)cc1`, the Potency in [1] is 64.7 µM (active); in assay [5], 49.6 µM (active). The Potency result in assay [2], in assay [3], in assay [4] and in assay [6] was “inactive” in each case.

On to `CCC(C(=O)OCCN(CC)CC)c1ccccc1` (stereo unspecified), for which the Potency entry in [1], in [2], in [3], in assay [4] and in assay [5] was “inactive” in each case.

Regarding `Cc1cc(O)c2c(O)c3c(O)cccc3cc2c1`, the Potency result in assay [1], in [2], in [3], in assay [4], in [6] and in assay [8] was “inactive” each time. Moreover, in [5], the Potency was 29.8 µM (active).

As for `C=CC(C)(C)CC(=O)OC`, the Potency in [9] is 1.22 µM (active); in [4], 15.4 µM (active). Moreover, the Potency result in assay [5] is “inactive”.

With `COCCOC`, the Potency in [9] was 1.04 µM (active); in assay [2], 1.64 µM (active); in assay [4] it was 9.24 µM (active). Also, in assay [5], the Potency entry is “inactive”.

`CCCCN(CCCC)CCCOC(=O)c1ccc(N)cc1`: the Potency entry in [1], in assay [2], in assay [3], in [4] and in assay [6] was “inactive” throughout. Moreover, the Potency in assay [5] is 26.6 µM (active).

Take `COCc1c(C(C)C)nc(C(C)C)c(/C=C/[C@@H](O)C[C@@H](O)CC(=O)O)c1-c1ccc(F)cc1`: the Potency result in [1], in assay [2], in assay [3], in assay [5] and in assay [6] was “inactive” in each case. In addition, in [4], the Potency was 4.73 µM (active) and 6.05 µM (active).

As for `CC(=N\O)/C(C)=N/O`, the Potency result in [1], in assay [2], in assay [3], in assay [4], in [5] and in assay [6] was “inactive” in each case.

With `CC(C)C(OC(=O)c1ccccc1)C(C)(C)COC(=O)c1ccccc1` (stereo unspecified), the Potency entry in assay [1], in assay [2], in assay [3], in [4] and in assay [6] was “inactive” in each case.

As to `O=C(O)c1c(O)c(-c2ccccc2)nc2ccccc12`, the Potency in [1] was 34.7 µM (active). Besides, the Potency entry in assay [2], in [3], in [4] and in assay [6] was “inactive” throughout.

In the case of `Cc1c(C(=O)NN2CCCCC2)nn(-c2ccc(Cl)cc2Cl)c1-c1ccc(Cl)cc1`, the Potency result in [1], in assay [2], in assay [3], in [5] and in [6] was “inactive” each time. For the same molecule, in [4], the Potency was 23.7 µM (active).

Turning to `COc1ccc([C@@H]2Sc3ccccc3NC(=O)[C@@H]2O)cc1`, the Potency result in assay [1], in assay [2], in [3], in assay [5], in [6] and in assay [8] was “inactive” each time.

As for `CCCOC(=O)c1ccc(N)cc1`, the Potency entry in assay [1], in [2], in [4], in assay [7] and in assay [8] was “inactive” in each case.

For the molecule `C=CCCCCCCCCCCCCCCCC`, the viability change, negative = cytotoxic in assay [2] was -0.127% [at 8.39 µM]; in [6], 2.55% [at 8.39 µM]. In addition, the activity change, negative = cytotoxicity in assay [3] was 3.23% [at 8.39 µM]. In addition, the activity, negative = inhibition in assay [4] is 0.748% [at 8.39 µM]; in assay [7], -28.3% [at 8.39 µM]. Also, the figures for the activation in [5] and in assay [8] were -5.43% [at 8.39 µM] and 0.156% [at 8.39 µM], respectively.

For the molecule `O=C(CCCCCCC(=O)Nc1ccccc1)NO`, the Potency result in assay [1], in assay [5] and in assay [6] was “inactive” throughout. Also, in [4], the Potency was 3.76 µM (active).

As to `CC(C)(O)c1ccccc1CC[C@@H](SCC1(CC(=O)O)CC1)c1cccc(/C=C/c2ccc3ccc(Cl)cc3n2)c1`, the Potency entry in assay [2], in assay [3], in assay [6], in assay [7] and in assay [8] was “inactive” throughout.

With `Fc1ccccc1[C@@H](F)COC1CCC(Nc2ncnc3[nH]ncc23)CC1` (stereo partly specified), the Potency result in assay [1], in [4] and in assay [5] was “inactive” each time.

Source of the values: PubChem BioAssay (Tox21).
